These results are taken from PubChem BioAssay (NCI).

Test systems include NCI-H23 lung; NCI-H226 lung; NCI-H322M lung; HOP-62 NSCLC; NCI-H460 lung; HOP-92 NSCLC; NCI-H522 lung; A549/ATCC NSCLC; 786-0 renal; COLO 205 colon.
What all share (assay): NCI-60 one-dose screen, 48 h (100 = growth as untreated, 0 = no growth, -100 = all killed)
Holding throughout (settings): 10 µM unless noted

Where “and” joins values, the source holds several entries; their conditions need not be identical. Identical values can stand only once. This is part of a sample that, as a whole, favours compounds with a hit. Of some 83,000 tested, about 20% had one in any assay.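 A percent growth of 40 corresponds to 60% growth inhibition; 0 means no net growth; -100 means all cells died. Active threshold: below 10.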 Values without a mark were called inactive. Calls of active or inactive are those of the source.

As for `c1ccc2c(c1)Nc1cc3ccccc3cc1N2`, the growth is 30.3% with NCI-H23 lung; 80.5% in the assay with NCI-H226 lung; 48.5% in the assay with NCI-H322M lung; 41.4% in the assay with HOP-62 NSCLC; 51.7% in the assay with NCI-H460 lung; 85% in the assay on HOP-92 NSCLC. Besides, the growth in the assay with NCI-H522 lung is -14.7% (active); in the assay with A549/ATCC NSCLC, 41.5%; with 786-0 renal, 66.6%; in the assay with COLO 205 colon, -43.7% (active).

Take `O=C1c2ccccc2C(=O)c2sc(Nc3ccc(Cl)cc3)nc21`: the growth in the assay with NCI-H23 lung was -53.2% (active); in the assay on NCI-H226 lung, 1.07% (active); in the assay on NCI-H322M lung, 78%; in the assay on HOP-62 NSCLC it was 55.4%; in the assay on NCI-H460 lung, 87.7%; in the assay with HOP-92 NSCLC it was 59.1%. The growth was 15.9% in the assay on NCI-H522 lung, 71.8% in the assay on A549/ATCC NSCLC, 60.9% with 786-0 renal and 82.9% in the assay with COLO 205 colon.

For `O=C1C2=C(Nc3cc([N+](=O)[O-])ccc3N2)OC1c1c2ccccc2cc2ccccc12` (stereo not given), the growth is 51.7% with NCI-H23 lung; 82.9% in the assay on NCI-H226 lung; 71.8% with NCI-H322M lung; 88% in the assay with HOP-62 NSCLC; 46% with NCI-H460 lung; 44.1% with HOP-92 NSCLC. In addition, the growth in the assay on NCI-H522 lung is 24%; with A549/ATCC NSCLC, 71.1%; in the assay with 786-0 renal it was 48.3%; in the assay on COLO 205 colon it was 118%.

Turning to `CCC(=O)Sc1ccccc1C(=O)Nc1ccc(Cl)cc1`, the growth with NCI-H23 lung was 46.1%; in the assay on NCI-H226 lung, 52.7%; in the assay on NCI-H322M lung, 55.4%; in the assay on HOP-62 NSCLC it was 76.5%; with NCI-H460 lung, 34.5%; with HOP-92 NSCLC, 16.3%. Moreover, the growth was 67.3% in the assay on NCI-H522 lung, 76.5% in the assay on A549/ATCC NSCLC, 57% with 786-0 renal and 84.7% in the assay with COLO 205 colon.

`C/C=C1\SC(=S)NC1=O`: the growth is 98.5% in the assay on NCI-H23 lung; 103% with NCI-H226 lung; 108% with NCI-H322M lung; 100% with HOP-62 NSCLC; 107% in the assay on NCI-H460 lung; 94.2% in the assay with HOP-92 NSCLC. For the same compound, the growth is 103% with NCI-H522 lung, 99.7% in the assay with A549/ATCC NSCLC, 97.8% in the assay on 786-0 renal and 104% in the assay on COLO 205 colon.

Take `Oc1c(Cl)cc(Cl)c2cccnc12`: the growth in the assay on NCI-H23 lung was 64.6% and 49.1%; in the assay with NCI-H226 lung, 81% and 71.6%; in the assay on NCI-H322M lung it was 63.2% and 72.1%; with HOP-62 NSCLC, 49.7% and 71.2%; with NCI-H460 lung it was 24.7% and 27.4%; with HOP-92 NSCLC it was 49.7%. Moreover, the growth in the assay with NCI-H522 lung was 65.2% and 71.8%; in the assay with A549/ATCC NSCLC it was 30.6%; with 786-0 renal it was 69.1% and 74%; with COLO 205 colon it was 99.9% and 85.2%.

For `N#CSCc1c(Cl)cccc1Cl`, the growth with NCI-H23 lung was 34.7%; in the assay on NCI-H226 lung it was 99.3%; with NCI-H322M lung, 97.9%; with HOP-62 NSCLC it was 79.1%; with NCI-H460 lung, 106%; in the assay with HOP-92 NSCLC it was 53.7%. Further, the growth in the assay on NCI-H522 lung was 43.8%; in the assay with A549/ATCC NSCLC, 97.6%; in the assay on 786-0 renal, 71.5%; with COLO 205 colon, 49.6%.

In the case of `Cc1c2ccccc2c(C)c2c1ccc1ccccc12`, the growth in the assay with NCI-H23 lung was 81.6%; with NCI-H226 lung, 100%; with NCI-H322M lung, 90.8%; in the assay with HOP-62 NSCLC it was 95.1%; in the assay on NCI-H460 lung, 87.6%; in the assay on HOP-92 NSCLC it was 88.6%. Further, the growth in the assay on NCI-H522 lung was 79.5%; with A549/ATCC NSCLC, 78.4%; in the assay on 786-0 renal, 91.5%; with COLO 205 colon, 94.6%.

As for `CN(C)c1ccc(N=Nc2cccc3ccccc23)cc1`, the growth in the assay with NCI-H23 lung was 84.3%; in the assay with NCI-H226 lung it was 63.5%; in the assay on NCI-H322M lung, 94.4%; in the assay with HOP-62 NSCLC, 85.7%; in the assay on NCI-H460 lung, 92.7%; with HOP-92 NSCLC it was 74%. Further, the growth with NCI-H522 lung is 95%; with A549/ATCC NSCLC it was 89.8%; in the assay on 786-0 renal, 100%; with COLO 205 colon it was 87.2%.

As for `CCC1OC(OC)C=CC1=O` (stereo not given), the growth was 106% with NCI-H23 lung; 103% in the assay on NCI-H226 lung; 108% with NCI-H322M lung; 98.2% in the assay with HOP-62 NSCLC; 108% with NCI-H460 lung; 90.1% in the assay with HOP-92 NSCLC. For the same compound, the growth in the assay on NCI-H522 lung was 95.5%; in the assay on A549/ATCC NSCLC, 102%; in the assay with 786-0 renal, 99.9%; in the assay with COLO 205 colon it was 103%.

Consider `Cc1ccc2nc(C[n+]3ccc4ccccc4c3)ccc2c1`, for which the growth in the assay with NCI-H23 lung was 42%; in the assay with NCI-H226 lung, 68.9%; with NCI-H322M lung, 97.6%; in the assay with HOP-62 NSCLC, 69.9%; with NCI-H460 lung, 55%; in the assay on HOP-92 NSCLC, 28%. Further, the growth with NCI-H522 lung was 47.1%; in the assay with A549/ATCC NSCLC it was 51.7%; with 786-0 renal, 92.2%; in the assay with COLO 205 colon, 27.3%.

With `O=C(/C=C\c1cc(Br)ccc1O)/C=C/c1cc(Br)ccc1O`, the growth is -11.9% (active) in the assay with NCI-H23 lung; -64.8% (active) with NCI-H226 lung; 6.71% (active) in the assay with NCI-H322M lung; -57.3% (active) in the assay with HOP-62 NSCLC; -34.9% (active) with NCI-H460 lung; -40.1% (active) in the assay on HOP-92 NSCLC. Further, the growth is -62.9% (active) in the assay on NCI-H522 lung, -8.66% (active) in the assay with A549/ATCC NSCLC, -68% (active) with 786-0 renal and -70.6% (active) with COLO 205 colon.
